“And” between values parts separate entries of the source, which are not always exact repeats. Identical values can stand only once. Hit rate of the full screen: of about 5,500 compounds, about 2,000 (36%) were called active. About 18% were inconclusive and are not listed. The list shows a part of the results. Unmarked numbers belong to inactive results. No stated cut-off is given here; in the data, active means normalized growth mostly below about 0.91 (no sharp cut-off); inconclusive means no clear call, values can overlap the other calls; inactive means mostly above about 0.92.
Assay: chemical genetic growth profiling, strain panel (AID 1159580);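 further: tested at 20 µM; growth read once vehicle control cultures reached saturation at 30 °C; 1 = growth at the plate median or of vehicle wells; lower values mean less growth of the strain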
Conditions: S. cerevisiae deletion strains, growth OD

`O=C1[C@H](CCC(O)c2ccc(F)cc2)[C@@H](c2ccc(O)cc2)N1c1ccc(F)cc1` (stereo partly specified) gave a normalized growth (locus YAL013W, strain DEP1, active compounds read low) of 0.988, a normalized growth (locus YAL021C, strain ccr4, active compounds read low) of 0.999 and a normalized growth (locus YAL026C, strain drs2, active compounds read low) of 0.976. It also gave a normalized growth (locus YAL030W, strain snc1, active compounds read low) of 0.968, a normalized growth (locus YBL061C, strain skt5, active compounds read low) of 0.973 and a normalized growth (locus YBR009C, strain hhf1, active compounds read low) of 0.981. For the same molecule, the normalized growth (locus YBR021W, strain FUR4, active compounds read low) was 0.962, the normalized growth (locus YBR023C, strain chs3, active compounds read low) was 0.979 and the normalized growth (locus YBR171W, strain sec66, active compounds read low) was 0.95. It also gave a normalized growth (locus YBR229C, strain ROT2, active compounds read low) of 0.99, a normalized growth (locus YBR231C, strain swc5, active compounds read low) of 0.976 and a normalized growth (locus YBR279W, strain paf1, active compounds read low) of 0.987. It also gave a normalized growth (locus YCL011C, strain gbp2, active compounds read low) of 0.995, a normalized growth (locus YCL016C, strain dcc1, active compounds read low) of 0.992 and a normalized growth (locus YCL029C, strain bik1, active compounds read low) of 0.968. For the same molecule, the normalized growth (locus YCL069W, strain vba3, active compounds read low) was 0.97, the normalized growth (locus YCR088W, strain abp1, active compounds read low) was 0.967 and the normalized growth (locus YDL005C, strain med2, active compounds read low) was 0.956. For the same molecule, the normalized growth (locus YDL035C, strain GPR1, active compounds read low) was 0.989, the normalized growth (locus YDL040C, strain nat1, active compounds read low) was 0.979 and the normalized growth (locus YDL074C, strain BRE1, active compounds read low) was 0.985. It also gave a normalized growth (locus YDL101C, strain DUN1, active compounds read low) of 0.985, a normalized growth (locus YDL134C, strain PPH21, active compounds read low) of 0.988 and a normalized growth (locus YDL185W, strain tfp1, active compounds read low) of 0.966. For the same molecule, the normalized growth (locus YDL192W, strain arf1, active compounds read low) was 0.977, the normalized growth (locus YDR001C, strain nth1, active compounds read low) was 0.976 and the normalized growth (locus YDR069C, strain doa4, active compounds read low) was 0.966. For the same molecule, the normalized growth (locus YDR101C, strain arx1, active compounds read low) was 0.981, the normalized growth (locus YDR137W, strain rgp1, active compounds read low) was 1.01 and the normalized growth (locus YDR150W, strain NUM1, active compounds read low) was 0.986. It also gave a normalized growth (locus YDR159W, strain sac3, active compounds read low) of 0.931, a normalized growth (locus YDR162C, strain NBP2, active compounds read low) of 1 and a normalized growth (locus YDR195W, strain ref2) of 0.915. The normalized growth (locus YDR297W, strain sur2, active compounds read low) was 0.988, the normalized growth (locus YDR318W, strain mcm21, active compounds read low) was 0.98 and the normalized growth (locus YDR334W, strain swr1, active compounds read low) was 0.983. It also gave a normalized growth (locus YDR335W, strain msn5, active compounds read low) of 0.959, a normalized growth (locus YDR388W, active compounds read low) of 0.972 and a normalized growth (locus YDR392W, strain spt3, active compounds read low) of 1.03. It also gave a normalized growth (locus YDR502C, strain sam2, active compounds read low) of 0.98, a normalized growth (locus YEL003W, strain gim4, active compounds read low) of 0.975 and a normalized growth (locus YEL037C, strain rad23, active compounds read low) of 0.957. For the same molecule, the normalized growth (locus YEL061C, strain CIN8 (second series), active compounds read low) was 0.966, the normalized growth (locus YEL061C, strain CIN8, active compounds read low) was 0.993 and the normalized growth (locus YER015W, strain faa2, active compounds read low) was 0.99. The normalized growth (locus YER016W, strain bim1, active compounds read low) was 0.968, the normalized growth (locus YER110C, active compounds read low) was 0.971 and the normalized growth (locus YER111C, strain swi4, active compounds read low) was 0.969. The normalized growth (locus YER155C, strain BEM2 (second series), active compounds read low) was 0.973, the normalized growth (locus YER155C, strain BEM2, active compounds read low) was 1 and the normalized growth (locus YER167W, strain BCK2, active compounds read low) was 0.986. For the same molecule, the normalized growth (locus YFR010W, strain ubp6, active compounds read low) was 0.951, the normalized growth (locus YGL078C, strain dbp3, active compounds read low) was 0.976 and the normalized growth (locus YGL086W, strain mad1, active compounds read low) was 0.984. It also gave a normalized growth (locus YGL167C, strain pmr1, active compounds read low) of 0.965, a normalized growth (locus YGL173C, strain kem1, active compounds read low) of 0.979 and a normalized growth (locus YGL227W, strain vid30, active compounds read low) of 0.974. For the same molecule, the normalized growth (locus YGL240W, strain doc1, active compounds read low) was 0.978, the normalized growth (locus YGL248W, strain PDE1, active compounds read low) was 0.991 and the normalized growth (locus YGL253W, strain hxk2, active compounds read low) was 0.908 (active). It also gave a normalized growth (locus YGR078C, strain PAC10, active compounds read low) of 1, a normalized growth (locus YGR135W, strain pre9, active compounds read low) of 0.972 and a normalized growth (locus YGR229C, strain SMI1, active compounds read low) of 1.01. The normalized growth (locus YGR252W, strain gcn5, active compounds read low) was 1.01, the normalized growth (locus YHR013C, strain ard1, active compounds read low) was 0.951 and the normalized growth (locus YHR027C, strain rpn1, active compounds read low) was 0.972. For the same molecule, the normalized growth (locus YHR030C, strain SLT2, active compounds read low) was 0.983 and 0.956, the normalized growth (locus YHR079C, strain IRE1 (second series), active compounds read low) was 0.96 and the normalized growth (locus YHR079C, strain IRE1, active compounds read low) was 0.961. For the same molecule, the normalized growth (locus YHR094C, strain hxt1, active compounds read low) was 0.977, the normalized growth (locus YHR129C, strain ARP1, active compounds read low) was 0.987 and the normalized growth (locus YHR142W, strain chs7, active compounds read low) was 0.901. The normalized growth (locus YHR200W, strain rpn10, active compounds read low) was 0.974, the normalized growth (locus YIL066C, strain RNR3, active compounds read low) was 0.985 and the normalized growth (locus YIL073C, strain SPO22, active compounds read low) was 0.961. It also gave a normalized growth (locus YIL125W, strain kgd1, active compounds read low) of 0.99, a normalized growth (locus YIR030C, strain dcg1, active compounds read low) of 0.967 and a normalized growth (locus YJL092W, strain hpr5, active compounds read low) of 0.972. For the same molecule, the normalized growth (locus YJL095W, strain BCK1 (second series), active compounds read low) was 0.975, the normalized growth (locus YJL095W, strain BCK1, active compounds read low) was 0.98 and 1 and the normalized growth (locus YJL115W, strain asf1, active compounds read low) was 0.983. The normalized growth (locus YJL129C, strain trk1, active compounds read low) was 0.877, the normalized growth (locus YJL134W, strain LCB3, active compounds read low) was 0.989 and the normalized growth (locus YJL154C, strain vps35, active compounds read low) was 0.974. For the same molecule, the normalized growth (locus YJL164C, strain tpk1, active compounds read low) was 0.981, the normalized growth (locus YJL166W, strain qcr8, active compounds read low) was 0.952 and the normalized growth (locus YJL168C, strain set2, active compounds read low) was 0.965. It also gave a normalized growth (locus YJL187C, strain SWE1 (second series), active compounds read low) of 0.979, a normalized growth (locus YJL187C, strain SWE1, active compounds read low) of 0.975 and a normalized growth (locus YJR043C, strain POL32, active compounds read low) of 0.985. It also gave a normalized growth (locus YJR066W, strain TOR1, active compounds read low) of 0.929.

From PubChem BioAssay AID1159580 (chemical genetic matrix, 2015)
